# Measured values from PubChem BioAssay (EPA / NIEHS).
# “And” between values parts separate entries of the source, which are not always exact repeats. Equal entries are not always repeated. Records with an inconclusive call do not appear. Some structures have more than one record in an assay (separate samples or runs), and their calls can disagree. The source made the active and inactive calls. How the source made its calls: active means hit-call score of the fitted dose curve at least 0.9, where 1 is the maximum; inconclusive means response in the unintended direction; inactive means score below 0.9.
# What was measured:
# [1] = biological target: Androgen Receptor/SRC-1 Co-activator, AR (gene 367) (UniProt P10275); test: OT_AR_ARSRC1_0480: Odyssey Thera (OT) 8-hour HEK293T Protein-Complementation Assay for Androgen Receptor/SRC-1 Co-activator (AID 2283354);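 further: hits raise the complementation signal above DMSO so AC50 marks enhancers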
# In short: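 HEK293T cells stably expressing AR and SRC-1 fused to Venus YFP fragments, imaged 8 h after dosing. Complementation fluorescence scored as nuclear/cytoplasmic ratio at 488 nm in at least 400 cells per image; gain fitted versus DMSO.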
# [2] = biological target: Estrogen receptor beta (Homo sapiens) (UniProt Q92731); test: OT_ER_ERbERb_0480: Odyssey Thera (OT) 8-hour HEK293T Protein-Complementation Assay for Estrogen Receptor-beta/-beta Homodimer (AID 2283357);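 further: active means signal gain over DMSO baseline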
# In short: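 Fluorescence intensity, nuclear for agonists and nuclear plus cytoplasmic for antagonists, was quantified by laser scanning cytometry versus vehicle after 8 h treatment. The cells were HEK293T stably carrying ER beta LBD fragment-complementation partners.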
# [3] = biological target: Retinoic acid receptor alpha (Homo sapiens) (UniProt P10276); test: NVS_NR_hRAR_Antagonist: NovaScreen (NVS) Nuclear Receptor Binding Assay for human Retinoic Acid Alpha Receptor Antagonism (RAR) (AID 2283358)
# In short: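 Cell-free TR-FRET binding assay with extracted human RARalpha in antagonist mode, read 2 h after dosing. Loss of signal was fitted relative to DMSO; the primary screen used 25 uM in duplicate, with concentration series on follow-up.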
# [4] = biological target: T1, Estrogen receptor (Homo sapiens) + Estrogen receptor beta (Homo sapiens) (UniProt P03372+Q92731); test: OT_ER_ERaERb_0480: Odyssey Thera (OT) 8-hour HEK293T Protein-Complementation Assay for Estrogen Receptor-alpha/-beta Heterodimer (AID 2283352)
# In short: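 HEK293T protein-fragment complementation assay of ER-alpha/ER-beta LBD heterodimerisation, read 8 h after dosing. Mean nuclear/cytoplasmic fluorescence intensity measured by laser scanning cytometry; gain of signal fitted relative to DMSO.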
# [5] = biological target: T1, Estrogen receptor (Homo sapiens) + Estrogen receptor beta (Homo sapiens); test: OT_ER_ERaERb_1440: Odyssey Thera (OT) 24-hour HEK293T Protein-Complementation Assay for Estrogen Receptor-alpha/-beta Homodimer (AID 2283356);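 further: heteromer of ER alpha and ER beta binding domains; hits raise reporter fluorescence and both agonists and antagonists give an increase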
# In short: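 HEK293T stably expressing a PCA of ER alpha LBD (aa 310-547) and ER beta LBD (aa 263-489). After 24 h compound exposure, mean fluorescence intensity in nucleus (agonists) or nucleus and cytoplasm (antagonists) measured by laser scanning cytometry versus vehicle.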
# [6] = biological target: human Peroxisome Proliferator-activated Receptor alpha (PPARa), PPARA (gene 5465) (UniProt Q07869); test: NVS_NR_hPPARa: NovaScreen (NVS) Nuclear Receptor Binding Assay for human Peroxisome Proliferator-activated Receptor alpha (PPARa) (AID 2283359);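 further: activity means loss of TR-FRET signal versus DMSO baseline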
# In short: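 Cell-free TR-FRET binding assay with extracted PPARα protein, read 1 h after dosing. Primary screen in duplicate at 25 uM, with actives retested in concentration series. Loss of signal versus DMSO.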
# [7] = biological target: rat Mineralocorticoid Receptor (MR), Nr3c2 (gene 25672) (UniProt P22199); test: NVS_NR_rMR: NovaScreen (NVS) Nuclear Receptor Binding Assay for rat Mineralocorticoid Receptor (MR) (AID 2283355)
# In short: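 Cell-free radioligand binding to mineralocorticoid receptor from adrenalectomized rat brain supernatant, scintillation counting after 24 h. Primary screen in duplicate at 25 uM; actives retested in concentration series. Loss of specific binding versus DMSO.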
# PGR (gene 5241) = PGR (gene 5241) (UniProt P06401); test: NVS_NR_hPR: NovaScreen (NVS) Nuclear Receptor Binding Assay for human Progestron Receptor (PR) (AID 2283360);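 further: active means loss of bound radioligand signal versus DMSO baseline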
# In short: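 T47D-derived receptor preparation, cell-free, with tritiated or iodinated radioligand displacement measured by scintillation 18 h post-dosing. Single 25 uM duplicate screen, then concentration series; signal loss relative to DMSO.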
# [8] = biological target: Retinoic acid receptor alpha (Homo sapiens) (UniProt P10276); test: NVS_NR_hRARa_Agonist: NovaScreen (NVS) Nuclear Receptor Binding Assay for human Retinoic Acid Alpha Receptor Agonism (RAR) (AID 2283361)
# In short: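 Cell-free TR-FRET binding readout with extracted receptor protein, read 2 hours after dosing; gain-of-signal fitted relative to DMSO. Screened in duplicate at 25 uM, actives then run in concentration-response.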
# [9] = biological target: human Thyroid Receptor Alpha (TRa), THRA (gene 7067) (UniProt P10827); test: NVS_NR_hTRa_Antagonist: NovaScreen (NVS) Nuclear Receptor Binding Assay for human Thyroid Receptor Alpha Antagonism (TRa) (AID 2283362);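 further: activity is loss of signal relative to DMSO baseline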
# In short: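 Cell-free AlphaLISA chemiluminescent binding read 1 h after dosing, antagonist mode; signal loss versus DMSO baseline. Primary screen in duplicate at 25 uM, then concentration series for actives.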
# Sequence of PGR (gene 5241) (P06401 whole entry, looked up): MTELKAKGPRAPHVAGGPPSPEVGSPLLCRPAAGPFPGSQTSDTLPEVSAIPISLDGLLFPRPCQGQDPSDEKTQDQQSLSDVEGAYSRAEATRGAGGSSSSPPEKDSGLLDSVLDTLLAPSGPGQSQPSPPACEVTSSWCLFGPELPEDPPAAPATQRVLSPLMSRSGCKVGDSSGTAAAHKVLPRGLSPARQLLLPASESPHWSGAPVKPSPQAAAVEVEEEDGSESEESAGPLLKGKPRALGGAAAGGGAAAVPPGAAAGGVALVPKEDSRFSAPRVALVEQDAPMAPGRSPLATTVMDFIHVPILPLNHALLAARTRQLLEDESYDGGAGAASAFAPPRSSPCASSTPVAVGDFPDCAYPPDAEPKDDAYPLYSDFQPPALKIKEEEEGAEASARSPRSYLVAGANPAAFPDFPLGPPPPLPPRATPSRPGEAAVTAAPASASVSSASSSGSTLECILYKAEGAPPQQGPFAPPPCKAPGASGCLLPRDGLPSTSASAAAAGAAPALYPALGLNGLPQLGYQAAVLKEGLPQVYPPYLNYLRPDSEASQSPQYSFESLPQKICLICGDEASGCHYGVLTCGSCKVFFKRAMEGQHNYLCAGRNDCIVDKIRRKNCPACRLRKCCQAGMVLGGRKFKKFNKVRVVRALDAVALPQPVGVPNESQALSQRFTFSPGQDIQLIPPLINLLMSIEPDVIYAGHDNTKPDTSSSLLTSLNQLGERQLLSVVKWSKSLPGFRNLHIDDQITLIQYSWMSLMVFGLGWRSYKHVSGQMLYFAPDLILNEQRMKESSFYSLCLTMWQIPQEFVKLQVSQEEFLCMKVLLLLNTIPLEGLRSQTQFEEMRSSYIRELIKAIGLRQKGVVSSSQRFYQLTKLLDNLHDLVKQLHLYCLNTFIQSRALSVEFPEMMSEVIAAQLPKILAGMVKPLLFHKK
# Sequence of Estrogen receptor beta (Homo sapiens) (Q92731 whole entry, looked up, the tested form may be a part): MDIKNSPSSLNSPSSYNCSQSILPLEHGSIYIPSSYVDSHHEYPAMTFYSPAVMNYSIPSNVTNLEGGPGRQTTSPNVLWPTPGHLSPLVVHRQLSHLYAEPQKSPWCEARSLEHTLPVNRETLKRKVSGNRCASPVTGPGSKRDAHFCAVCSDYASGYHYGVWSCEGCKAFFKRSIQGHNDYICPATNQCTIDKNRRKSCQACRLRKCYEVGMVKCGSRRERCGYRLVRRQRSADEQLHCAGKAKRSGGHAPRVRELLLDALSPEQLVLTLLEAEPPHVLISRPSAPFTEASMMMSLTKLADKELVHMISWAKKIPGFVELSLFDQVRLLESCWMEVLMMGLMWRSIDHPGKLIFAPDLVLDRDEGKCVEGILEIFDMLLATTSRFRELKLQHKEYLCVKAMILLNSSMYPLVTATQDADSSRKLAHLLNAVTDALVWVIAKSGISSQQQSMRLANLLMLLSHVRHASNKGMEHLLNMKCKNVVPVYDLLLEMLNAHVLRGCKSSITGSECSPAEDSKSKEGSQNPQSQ
# Sequence of Androgen Receptor/SRC-1 Co-activator, AR (gene 367) (P10275 whole entry, looked up, the tested form may be a part): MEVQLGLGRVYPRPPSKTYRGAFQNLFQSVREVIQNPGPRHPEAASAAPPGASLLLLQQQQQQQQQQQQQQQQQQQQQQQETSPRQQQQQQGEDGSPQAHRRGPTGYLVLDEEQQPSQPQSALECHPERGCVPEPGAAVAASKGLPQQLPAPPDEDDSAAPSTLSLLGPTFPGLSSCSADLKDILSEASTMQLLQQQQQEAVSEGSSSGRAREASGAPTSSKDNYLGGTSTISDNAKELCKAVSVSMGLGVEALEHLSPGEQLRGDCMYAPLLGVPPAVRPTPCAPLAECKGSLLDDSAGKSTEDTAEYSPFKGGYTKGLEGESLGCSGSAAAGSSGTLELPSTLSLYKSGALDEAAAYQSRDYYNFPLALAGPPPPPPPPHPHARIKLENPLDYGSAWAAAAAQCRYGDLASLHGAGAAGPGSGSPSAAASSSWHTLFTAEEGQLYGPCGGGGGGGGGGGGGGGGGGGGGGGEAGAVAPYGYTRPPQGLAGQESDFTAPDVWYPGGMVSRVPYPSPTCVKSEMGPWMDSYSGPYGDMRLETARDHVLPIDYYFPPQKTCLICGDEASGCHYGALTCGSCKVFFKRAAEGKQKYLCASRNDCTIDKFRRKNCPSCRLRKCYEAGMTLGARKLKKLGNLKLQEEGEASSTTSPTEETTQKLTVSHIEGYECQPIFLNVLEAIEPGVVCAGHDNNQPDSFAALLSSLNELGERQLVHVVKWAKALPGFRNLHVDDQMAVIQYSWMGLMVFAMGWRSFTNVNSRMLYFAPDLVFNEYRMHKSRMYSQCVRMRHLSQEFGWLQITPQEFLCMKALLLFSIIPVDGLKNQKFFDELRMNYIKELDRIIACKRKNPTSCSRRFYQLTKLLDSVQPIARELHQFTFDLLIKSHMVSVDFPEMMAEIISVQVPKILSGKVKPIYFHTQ
# Sequence of Retinoic acid receptor alpha (Homo sapiens) (P10276 whole entry, looked up): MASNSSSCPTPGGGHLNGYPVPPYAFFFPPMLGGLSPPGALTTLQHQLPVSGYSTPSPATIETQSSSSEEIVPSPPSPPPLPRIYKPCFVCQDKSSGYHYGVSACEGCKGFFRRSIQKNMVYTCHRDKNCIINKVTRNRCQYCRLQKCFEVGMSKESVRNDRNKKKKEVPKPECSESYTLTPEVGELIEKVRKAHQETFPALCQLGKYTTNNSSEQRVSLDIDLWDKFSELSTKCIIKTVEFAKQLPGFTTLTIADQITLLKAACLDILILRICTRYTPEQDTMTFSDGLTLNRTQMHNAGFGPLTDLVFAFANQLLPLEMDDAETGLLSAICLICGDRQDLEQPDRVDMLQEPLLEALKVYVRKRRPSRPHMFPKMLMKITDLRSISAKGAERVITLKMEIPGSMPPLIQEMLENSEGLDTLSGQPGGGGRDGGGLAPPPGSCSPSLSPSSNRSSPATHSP
# Sequence of human Peroxisome Proliferator-activated Receptor alpha (PPARa), PPARA (gene 5465) (Q07869 whole entry, looked up): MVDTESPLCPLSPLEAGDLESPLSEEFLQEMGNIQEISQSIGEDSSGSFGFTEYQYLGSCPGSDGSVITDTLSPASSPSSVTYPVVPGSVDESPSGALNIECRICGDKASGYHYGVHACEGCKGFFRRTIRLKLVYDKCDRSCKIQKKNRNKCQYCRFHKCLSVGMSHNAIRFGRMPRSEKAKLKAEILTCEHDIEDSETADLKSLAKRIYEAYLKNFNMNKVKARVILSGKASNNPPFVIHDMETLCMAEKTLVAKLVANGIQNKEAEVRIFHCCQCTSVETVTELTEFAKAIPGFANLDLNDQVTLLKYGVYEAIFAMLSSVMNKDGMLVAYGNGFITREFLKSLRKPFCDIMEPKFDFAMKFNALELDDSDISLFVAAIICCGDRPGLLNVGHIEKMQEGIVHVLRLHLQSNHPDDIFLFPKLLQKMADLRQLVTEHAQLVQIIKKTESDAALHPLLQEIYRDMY
# Sequence of human Thyroid Receptor Alpha (TRa), THRA (gene 7067) (P10827 whole entry, looked up): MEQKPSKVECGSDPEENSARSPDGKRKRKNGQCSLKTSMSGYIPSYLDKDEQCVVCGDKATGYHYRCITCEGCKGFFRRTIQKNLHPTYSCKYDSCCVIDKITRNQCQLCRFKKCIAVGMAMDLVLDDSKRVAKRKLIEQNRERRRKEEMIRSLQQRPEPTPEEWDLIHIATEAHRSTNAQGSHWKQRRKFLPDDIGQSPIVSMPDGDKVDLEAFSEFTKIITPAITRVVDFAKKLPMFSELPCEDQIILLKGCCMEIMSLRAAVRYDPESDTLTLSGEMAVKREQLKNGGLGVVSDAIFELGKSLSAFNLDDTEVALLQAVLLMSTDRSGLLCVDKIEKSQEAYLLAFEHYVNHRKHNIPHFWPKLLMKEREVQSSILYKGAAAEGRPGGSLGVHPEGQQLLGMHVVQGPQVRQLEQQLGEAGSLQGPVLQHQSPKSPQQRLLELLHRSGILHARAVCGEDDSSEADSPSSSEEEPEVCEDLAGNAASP
# T1 sequence (P03372 whole entry, looked up, the tested form may be a part): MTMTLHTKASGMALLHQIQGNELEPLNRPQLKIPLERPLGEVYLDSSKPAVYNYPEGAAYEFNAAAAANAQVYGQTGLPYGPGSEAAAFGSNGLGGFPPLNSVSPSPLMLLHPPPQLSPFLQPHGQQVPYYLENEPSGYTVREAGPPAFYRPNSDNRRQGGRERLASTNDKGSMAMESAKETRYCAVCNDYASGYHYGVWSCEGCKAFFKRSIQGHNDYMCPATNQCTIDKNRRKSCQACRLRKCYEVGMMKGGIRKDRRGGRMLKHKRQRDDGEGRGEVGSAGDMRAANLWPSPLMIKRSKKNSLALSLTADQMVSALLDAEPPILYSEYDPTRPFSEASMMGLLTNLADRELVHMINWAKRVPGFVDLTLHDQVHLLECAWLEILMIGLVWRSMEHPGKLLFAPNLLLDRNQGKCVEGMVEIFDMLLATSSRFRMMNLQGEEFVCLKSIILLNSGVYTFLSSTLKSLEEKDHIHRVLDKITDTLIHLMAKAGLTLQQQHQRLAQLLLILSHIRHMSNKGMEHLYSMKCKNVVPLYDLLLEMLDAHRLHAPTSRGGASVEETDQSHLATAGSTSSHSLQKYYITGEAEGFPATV
# T1 sequence (Q92731 whole entry, looked up, the tested form may be a part): as the sequence (Q92731 whole entry, looked up, the tested form may be a part) above
smiles,measurement,setting,value
C#CC(O)C(CC)CCCC (stereo unspecified),AC50,[1],93.7 µM (active)
same,outcome,[2],inactive
O=C1OC(c2ccc(O)cc2)(c2ccc(O)cc2)c2ccccc21,AC50,[1],60.1 µM (active)
same,AC50,[2],12 µM (active)
same,outcome,[3],inactive
COc1ccc(C(=O)Nc2nc3ccccc3c(NCc3ccccc3)c2C#N)cc1,outcome,[4],inactive
same,outcome,[5],inactive
same,outcome,[2],inactive
same,outcome,[6],inactive
NC1CCCCC1,outcome,[4],inactive
same,outcome,[5],inactive
same,outcome,[2],inactive
OCC(CO)n1cnc(-c2ccc(F)cc2)c1-c1ccnc(Oc2ccccc2)n1,outcome,[4],inactive
same,outcome,[5],inactive
same,outcome,[2],inactive
Nc1nc(=S)c2[nH]cnc2[nH]1,outcome,[4],inactive
same,outcome,[1],inactive
same,outcome,[5],inactive
same,outcome,[2],inactive
O=C(N[C@@H](c1ccccc1)[C@@H]1CCCCN1)c1cccc(C(F)(F)F)c1Cl,outcome,[7],inactive
same,outcome,[5],inactive
same,outcome,[2],inactive
same,outcome,[6],inactive
Cc1ccc(C(C)(C)C)c(O)c1,outcome,[4],inactive
same,AC50,[5],33.9 µM (active)
same,AC50,[2],13.2 µM (active)
O=C(NS(=O)(=O)/C=C/c1cccs1)c1ccc(F)cc1Br,outcome,[5],inactive
same,outcome,[2],inactive
CCCCCCCC(=O)OC,outcome,[5],inactive
same,outcome,[2],inactive
CC(C)OC(=O)C(C)(C)Oc1ccc(C(=O)c2ccc(Cl)cc2)cc1,outcome,[4],inactive
same,outcome,[1],inactive
same,outcome,[5],inactive
same,outcome,[2],inactive
O=C1CCCCC1,outcome,[4],inactive
same,outcome,[1],inactive
same,outcome,[5],inactive
same,outcome,[2],inactive
CN(C)C(=O)NC1(c2ccccc2)CCN(CCC[C@]2(c3ccc(Cl)c(Cl)c3)CCCN(C(=O)c3ccccc3)C2)CC1,outcome,[4],inactive
same,AC50,[5],2.97 µM (active)
same,outcome,[2],inactive
Oc1ccc(O)cc1,outcome,[4],inactive
same,outcome,[5],inactive
same,outcome,[2],inactive
same,outcome,[6],inactive
Cc1cc(SC2=C(O)C[C@@](CCc3ccc(N)cc3)(C(C)C)OC2=O)c(C(C)(C)C)cc1CO,outcome,[1],inactive
COc1ccc(OC(F)(F)F)cc1CN[C@H]1CCCN[C@H]1c1ccccc1,outcome,[4],inactive
same,outcome,[5],inactive
same,outcome,[6],inactive
C=CCCCCCCCCCCCC,outcome,[1],inactive
same,outcome,[2],inactive
CCCCCCCCCCCCCCCCO,outcome,[5],inactive
CC1=C(C)S(=O)(=O)CCS1(=O)=O,outcome,[1],inactive
same,outcome,[6],inactive
same,outcome,PGR (gene 5241),inactive
NCCOCCOCCN,outcome,[1],inactive
same,outcome,[2],inactive
CC(=O)[C@@]1(O)CC[C@H]2[C@@H]3CCC4=CC(=O)CC[C@]4(C)[C@H]3CC[C@@]21C,outcome,[2],inactive
same,AC50,PGR (gene 5241),0.645 µM (active)
same,outcome,[8],inactive
COC(=O)CCC(=O)OC,outcome,PGR (gene 5241),inactive
O=C1NC(=O)C(c2ccccc2)(c2ccccc2)N1,outcome,[9],inactive
CCCCOC(=O)CCCCC(=O)OCCCC,outcome,[6],inactive
S=c1[nH]c2ccccc2s1,outcome,[2],inactive
Oc1ccccc1O,outcome,[2],inactive
same,outcome,[6],inactive
CC(C)NCC(O)c1ccc(O)c(O)c1 (stereo unspecified),outcome,[2],inactive
same,outcome,[6],inactive
same,outcome,[9],inactive
CC(C)COC(=O)CCCCC(=O)OCC(C)C,outcome,[6],inactive
same,outcome,PGR (gene 5241),inactive
CCCCC(CC)COC(=O)CCCCCCCC(=O)OCC(CC)CCCC (stereo unspecified),outcome,[2],inactive
Cc1cc(Cc2ccc(N)c(C)c2)ccc1N,AC50,[2],67.6 µM (active)
same,outcome,[9],inactive
O=C(O)c1[nH]n(-c2ccc(S(=O)(=O)O)cc2)c(=O)c1N=Nc1ccc(S(=O)(=O)O)cc1,outcome,[9],inactive
CCCCC(CC)CO (stereo unspecified),outcome,[2],inactive
CCCCCCC(C=O)=Cc1ccccc1,outcome,[2],inactive
CC(C)c1cccc(C(C)C)c1NC(=O)NS(=O)(=O)c1cc(C(C)(C)O)co1,outcome,[2],inactive
same,outcome,[6],inactive
CCN(CC)CCOc1ccc(C(=C(Cl)c2ccccc2)c2ccccc2)cc1,AC50,[2],21.5 nM (active) and 118 nM (active) and 9.83 nM (active)
same,AC50,[3],16.1 µM (active) and 11 µM (active) and 12.5 µM (active)
same,AC50,[8],25.9 µM (active) and 21 µM (active)
same,outcome,[8],inactive
same,AC50,[9],14.9 µM (active) and 12.2 µM (active) and 16.3 µM (active)
Nc1nc(Cl)nc2c1ncn2[C@H]1C[C@H](O)[C@@H](CO)O1,outcome,[6],inactive
Cn1cnc2c1c(=O)[nH]c(=O)n2C,outcome,PGR (gene 5241),inactive
CC(=O)O,outcome,PGR (gene 5241),inactive
CO[C@@H]1COCC[C@@H]1N[C@@H]1CC[C@@](C(=O)N2CCc3ncc(C(F)(F)F)cc3C2)(C(C)C)C1,outcome,[2],inactive
same,outcome,PGR (gene 5241),inactive
CC(N)=O,outcome,[2],inactive
O=C1O[C@H]([C@H](O)CO)C(O)=C1O,outcome,[2],inactive
CN(C)CCCN(C)CCCN(C)C,outcome,[5],inactive
same,outcome,[2],inactive
same,outcome,[6],inactive
same,outcome,PGR (gene 5241),inactive
CCCCCCC(CCCCCCCCCCC(=O)OCC(COC(C)=O)OC(C)=O)OC(C)=O (stereo unspecified),outcome,[5],inactive
same,outcome,[2],inactive
same,outcome,[6],inactive
O=C(O)c1cccnc1,outcome,[2],inactive
same,outcome,PGR (gene 5241),inactive
OCC(O)CO,outcome,PGR (gene 5241),inactive
CCCCCCCCCCCCCCOS(=O)(=O)O,outcome,[5],inactive
same,outcome,[2],inactive
same,AC50,[6],3.99 µM (active)
CC(C)(C)c1ccccc1,outcome,[2],inactive
same,outcome,[6],inactive
C/C=C/c1ccc(OC)cc1,outcome,[2],inactive
NC=O,outcome,[2],inactive
CC(=O)OCC(COC(C)=O)OC(C)=O,outcome,[2],inactive
CC(=O)OC1CC(C)OC(C)O1 (stereo unspecified),outcome,[2],inactive
CC(COCC(C)OC(=O)c1ccccc1)OC(=O)c1ccccc1 (stereo unspecified),outcome,[2],inactive
Cc1cn([C@H]2C=C[C@@H](CO)O2)c(=O)[nH]c1=O,outcome,[2],inactive
CC(=O)O[C@]1(C(C)=O)CC[C@H]2[C@@H]3C=C(Cl)C4=CC(=O)[C@@H]5C[C@@H]5[C@]4(C)[C@H]3CC[C@@]21C,outcome,[2],inactive
same,outcome,[6],inactive
C/C=C/C=C/C(=O)O,outcome,[2],inactive
C=CCc1ccc(OC)c(OC)c1,outcome,[2],inactive
